Screening results from PubChem.
Most compounds without a hit are left out; they make up all but 11% or so of the library.
PNC assembly inh: perinucleolar compartment assembly inhibition; hit rate 3.1% among 140,000; activity change (PNC), negative = inhibition, % at 10 µM; PC3M PTB-GFP, PNC prevalence imaging, 16 h; stronger effect = lower value;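 active = readout at or below -70, meaning at least 70% loss of cells showing the perinucleolar compartment, a nuclear body marking cancer cells; inconclusive = readout between -30 and a set limit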;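 note: plate controls were DMSO wells for no effect and camptothecin positive control wells for full effect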
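Read-out is percentage of cells bearing a perinucleolar compartment, from automated 20x imaging of fixed, Hoechst-stained PC3M PTB-GFP cells. Cells were seeded 4 h, then exposed 16 h to compound (23 nl of library stock) in duplicate plates.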
ALDH1A1 block: blocks purified human ALDH1A1 activity; hit rate 7.3% among 220,000; AID 1030; P00352; Purified ALDH1A1, NADH fluorescence, propionaldehyde substrate; Potency, µM (doses to about 75.3 µM), without a hit: top-dose activity, negative = inhibition, actives largely listed as inhibitors;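 note: potency is the fitted concentration of half-maximal effect; plate controls were no enzyme wells and a reference inhibitor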
Target sequence (P00352 whole entry, looked up): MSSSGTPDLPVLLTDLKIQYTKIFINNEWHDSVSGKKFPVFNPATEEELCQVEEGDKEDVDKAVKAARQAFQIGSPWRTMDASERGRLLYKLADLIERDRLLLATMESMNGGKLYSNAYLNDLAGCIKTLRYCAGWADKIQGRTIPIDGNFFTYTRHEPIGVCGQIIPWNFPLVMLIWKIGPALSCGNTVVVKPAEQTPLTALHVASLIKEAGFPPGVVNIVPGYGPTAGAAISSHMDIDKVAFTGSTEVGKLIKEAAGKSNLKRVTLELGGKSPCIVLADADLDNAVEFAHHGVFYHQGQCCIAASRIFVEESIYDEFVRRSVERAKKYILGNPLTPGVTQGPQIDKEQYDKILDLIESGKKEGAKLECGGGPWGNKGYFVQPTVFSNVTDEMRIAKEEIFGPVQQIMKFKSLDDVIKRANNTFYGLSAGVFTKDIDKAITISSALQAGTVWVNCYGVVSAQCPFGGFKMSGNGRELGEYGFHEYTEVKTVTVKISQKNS
IMPase cell inh: membrane-permeable compound that blocks inositol monophosphatase; inhibition (IP1 accumulation), % at 46.1 µM; 120,000 tested, under 10 active; CHO-M1 cells, IP1 accumulation, HTRF TR-FRET ratio; P97697; active = well fitted curve in the direction sought with a large enough effect in the signal ratio, not every such curve was filed as active; inconclusive = small, poorly fitted or top-dose-only effect, or a change in a side signal; inactive = no such curve, though single readings can be large or run the other way; the % refers to the signal ratio;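 note: cells stimulated with carbachol in lithium chloride buffer; plate controls were DMSO basal wells for no effect and reference inhibitor wells for full effect; higher means more IMPase inhibition seen as more IP1 and lower FRET ratio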
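Cellular IMPase inhibition is scored as a rise in cytosolic IP1, detected by competitive TR-FRET between d2-labelled IP1 and a europium anti-IP1 antibody. M1-expressing CHO cells were stimulated with carbachol for 30 min at 37C, with lithium (50 mM LiCl) present in the buffer.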
IMPase Li inh: IMPase inhibition in cells with lithium potentiation; CHO-M1 cells, IP1 TR-FRET (IP-One), carbachol + lithium; hit rate 0.35% among 210,000; Potency, µM (highest dose often 59.4 µM), without a hit: at the top dose activity, negative = IMPase inhibition, most hits filed as inhibitors; AID 1457; active = well fitted inhibition curve with a large enough effect; inconclusive = small, poorly fitted or top-dose-only effect; inactive = no such curve, though single readings can be large or run the other way;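 note: IP1 builds up when IMPase is blocked and the TR-FRET signal falls; potency is the fitted concentration of half-maximal effect; plate controls were basal vehicle for no effect and high inhibitor control for full effect; nearly all actives have a fitted effect of over 50% in size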
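Concentration–response in CHO-M1 cells, lithium-potentiated; 30 min at 37C. IP1 detected by competitive TR-FRET after 10 min lysis at RT. Hill-fitted AC50.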
HPGD inh: inhibitors of human 15-hydroxyprostaglandin dehydrogenase (HPGD) | P15428 | purified HPGD, NADH fluorescence kinetic, PGE2 substrate | Potency, µM, for inactives: top-dose activity change, negative = inhibition, usual class: inhibitors | hit rate 4.3% among 150,000 | AID 894; note: potency is the fitted concentration of half-maximal effect
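NADH formation kinetics: reaction with 30 uM PGE2 and 1 mM NAD+ (final), 20 nM enzyme, Tris-HCl pH 8 with Tween 20, after 15 min compound preincubation at room temperature. Fluorescence change, last versus first of five reads.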
Numbers without * were called inactive; ? = inconclusive; nt = no result given; ! = not confirmed by another sample; [ ] = dose if it differs, or a comment. Unless noted, calls come from the whole dose curve; as a rule, active = well fitted inhibition curve with a large enough effect (not every such curve was filed as active); inconclusive = small, poorly fitted or top-dose-only effect, or another doubt; inactive = no such curve, though single readings can be large or run the other way. Unless noted, % is set by controls: 0 for no effect and ±100 for the full control effect.

SMILES | PNC assembly inh | ALDH1A1 block | IMPase cell inh | IMPase Li inh | HPGD inh
CC(=O)c1cccc(NC(=S)NC(=O)c2ccc(Cl)cc2)c1 | -17 | 25µM* | nt | 3% | -21%
Cc1occc1-c1nnc(SCC(=O)Nc2ccccc2-c2ccccc2)n1C | 15 | 22µM* | 11 | 15%[38.3 µM] | -7%
CC1CCCCN1C(=O)CSc1nc2ccsc2c(=O)n1Cc1ccccn1 (centres undefined) | 50 | 16µM* | 6 | 10%[38.3 µM] | -13%
CC(C)Nc1ncnc2c1cnn2-c1ccccc1 | -11 | ? | -6 | 21% | ?
CCN1C(=O)c2cccc3c(S(=O)(=O)NCCc4c[nH]c5ccccc45)ccc1c23 | 7 | 14µM* | 7 | 53%[38.3 µM] | -9%
COC(=O)NC(c1cccs1)C(C(C)=O)C(=O)OC (centres undefined) | nt | -5%[13.5 µM] | nt | nt | nt
COC(=O)[C@@H]1CCCN1C(=O)CCc1nnc(CCc2c[nH]c3ccccc23)o1 | nt | -4% | nt | -6% | nt
CCOC(=O)c1cc(-c2ccccc2)sc1N | 55 | 11µM* | nt | -1% | 11µM*
Cc1ccc(-n2nnc(-c3nccs3)n2)cc1 | nt | -8% | nt | -1% | nt
O=C1CC(N2CCN(c3ccccn3)CC2)C(=O)N1CC(c1ccccc1)c1ccccc1 (centres undefined) | -28 | 3.2µM* | -3 | 18% | -27%
O=C(O)C1CCCCC1C(=O)Nc1ccccc1Cl (centres undefined) | 5 | 2% | 1 | 2%[38.3 µM] | -14%
Cc1[nH]c(=O)[nH]c(=O)c1Cc1cccc2ccccc12 | nt | 10µM* | nt | -7% | nt
CCOC(=O)COc1ccc(Br)cc1/C=C/c1[nH]c(=O)[nH]c(=O)c1[N+](=O)[O-] | nt | ? | nt | 6% | nt
FC(F)(F)c1cccc(NC(=S)Nc2ccc(Cl)c(Cl)c2)c1 | nt | 13µM* | nt | nt | nt
CCOC(=O)c1c(-c2ccc(C)cc2)csc1NC1=NS(=O)(=O)c2ccccc21 | 29 | ? | nt | 11µM* | ?
O=C(NCCSCc1ccco1)Nc1cccc(Cl)c1 | -84* | ? | 6 | 23%[38.3 µM] | -7%
C/C(=N/NC(=O)CN1CCN(S(=O)(=O)c2ccc(Br)cc2)CC1)c1ccco1 | 14 | -5% | nt | 2% | -1%
Cc1cccc(CN2CCN(CC(=O)NCCCN3CCCC3=O)C2=O)c1 | -111* | 6% | 12 | 19%[38.3 µM] | 0%
Cc1oc(C(C)(C)C)cc1C(=O)N1CCN(C(c2ccccc2)c2ccccc2)CC1 | nt | 8.9µM* | nt | nt | nt
O=c1[nH]nc(SCCS(=O)(=O)c2ccc(F)cc2)n1-c1ccccc1 | nt | 2.8µM* | nt | nt | nt
O=C(/C=C/c1ccccc1)c1ccc(O)cc1O | nt | ? | nt | 22% | 16µM*
COc1ccc(Nc2ncnc3ccccc23)c(OC)c1 | 8 | 10µM* | 11 | 8% | ?
C/C(CC(=O)Nc1ccc(OCc2ccccc2)cc1)=N\NC(=O)C(=O)Nc1ccc(C)c(Cl)c1 | 1 | 14µM* | -9 | 7%[38.3 µM] | -13%
COC(=O)C(OC(=O)c1ccc(OC)cc1)C(=O)OC | -100* | 12% | 2 | 11% | -8%
Cc1cccc(C)c1NC(=O)CCCCCNS(=O)(=O)c1ccccc1 | nt | ? | nt | 8% | nt
SMILES | PNC assembly inh | ALDH1A1 block | IMPase cell inh | IMPase Li inh | HPGD inh
COC(=O)[C@@H](NC(=O)N1CCc2nc(-c3ccccc3)c3c(c2C1)CO[C@@H](C)C3)C(C)C | nt | 0%[13.5 µM] | nt | -6% | -13%
O=C(NC(=S)N(Cc1ccccc1)c1ccccn1)C1CCCCC1 | -103* | ? | nt | 6% | ?
CCc1nc(SCc2ccc(F)cc2)[nH]c(=O)c1C#N | ? | 32µM* | -4 | 16% | 4.5µM*
O=C(CSc1n[nH]c(-c2ccccc2)n1)Nc1ccc(Br)cn1 | 33 | -1% | -2 | 10% | 13µM*
Cc1cc(C2=NNC(=Nc3ccccc3)SC2)c(C)n1C | nt | ? | nt | 0% | nt
C/C=C/Cn1c(SCc2ccccc2)nc2c1c(=O)[nH]c(=O)n2C | -4 | 14µM* | -1 | 12%[38.3 µM] | 20µM*
COc1ccc(N2CSC3=C(C#N)C(c4cccs4)CC(=O)N3C2)cc1 (centres undefined) | ? | 2µM* | -14 | 13µM* | 7.1µM*
COC(=O)NC(CC(C)=O)c1ccc2c(c1)OCO2 (centres undefined) | nt | 9%[13.5 µM] | nt | nt | nt
CCN(CC)CCCNC(=O)c1ccc(N2CCCCC2)c(NS(=O)(=O)c2ccc(C)cc2)c1 | nt | 14µM* | nt | 0% | nt
N#Cc1cccc(-c2cncnc2NCc2cccs2)c1 | nt | -8% | nt | 3% | nt
Cc1ccccc1Nc1nc(N)nc(CSc2nnnn2-c2ccccc2)n1 | -25 | 13µM* | 6 | 21%[38.3 µM] | -14%
CN(Cc1cccnc1)Cc1cn(Cc2ccccc2)nc1-c1ccc2c(c1)OCO2 | nt | 9% | nt | 11% | nt
CC(C)CC(C(=O)Nn1cnnc1)N1C(=O)c2ccccc2C1=O (centres undefined) | -100* | ? | -1 | -13%[38.3 µM] | -22%
Cn1c(=O)c(-c2cc(F)cc(F)c2)nc2cnc(Nc3ccccc3)nc21 | nt | 25% | nt | 6% | nt
Nc1ccc(-c2cnc(-c3ccc(N)cc3)nc2)cc1 | -123* | ? | -5 | -10%[38.3 µM] | ?
O=C(O)CCn1c(SCc2ccccc2)nc2ccccc21 | ? | 5% | -3 | 10%[38.3 µM] | -12%
CC(C)(C)Nc1oc(-c2ccccc2)nc1-c1ccccc1F | nt | -5% | nt | 13% | -11%
CSc1ncccc1C(=O)NCc1ccc(C)cc1 | -12 | 1% | -5 | ? | 14µM*
CN(C)S(=O)(=O)c1cccc(NC(=S)Nc2cc(Cl)cc(Cl)c2)c1 | 35 | ? | -9 | 19%[38.3 µM] | -23%
COc1ccc(C2c3sc(=O)[nH]c3SC3C4CCC(C4)C23)cc1OC (centres undefined) | 76 | ? | -2 | 7% | -27%
Cc1cc(C(=O)CN2C(=O)NC(CC(C)C)C2=O)c(C)n1-c1ccccc1F (centres undefined) | nt | 6.3µM* | nt | 0% | nt
